Results: PubChem BioAssay (NCATS)
Records with an inconclusive call do not appear. Active and inactive are the calls of the source. The call rests on the fitted dose curve; in most records, active means well fitted curve in the direction sought with a large enough effect; inconclusive means small, poorly fitted or top-dose-only effect, or another doubt; inactive means no such curve, though single readings can be large; an effect the other way counts as inactive or inconclusive.

Legend:
[1] = BET inhibitor-based combinations targeting novel dependencies in MECOM-rearranged (r) AML: SET-2 cell line (AID 2202231); settings: SET-2 AML cells viability, CellTiter-Glo luminescence, 48 h; viability: active compounds read low, concentration not given here; further: nearly all actives have a fitted effect of over 35% in size;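 on viability: plate controls were DMSO treated cells for no effect and wells without cells for full effect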
How it was run: (§1)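 Viability of cells (500 per well) is scored by luminescent CellTiter-Glo at 48 hr post-dosing. Eleven-point titrations are normalized to DMSO and empty controls and reduced to AUC values.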

[2] = BET inhibitor-based combinations targeting novel dependencies in MECOM-rearranged (r) AML: OCI-AML3 cell line (AID 2202232); settings: Potency: OCI-AML3 viability; further: nearly all actives have a fitted effect of over 35% in size
How it was run: as §1

[3] = BET inhibitor-based combinations targeting novel dependencies in MECOM-rearranged (r) AML: MV-4-11 cell line (AID 2202233); further: nearly all actives have a fitted effect of over 45% in size
How it was run: (§2)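 Using pin-tool transfer, drugs were added in 11 doses to cells (500/well), incubated 48 hr, and assessed with CellTiter-Glo. Z-AUC is a mean-centring transformation applied separately to each screened line.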

[4] = BET inhibitor-based combinations targeting novel dependencies in MECOM-rearranged (r) AML: UCSD-AML1 cell line (AID 2202235); further: nearly all actives have a fitted effect of over 40% in size
How it was run: as §2

[5] = BET inhibitor-based combinations targeting novel dependencies in MECOM-rearranged (r) AML: AML-191 cell line (AID 2202236; further: nearly all actives have a fitted effect of over 35% in size)
How it was run: as §1

[6] = BET inhibitor-based combinations targeting novel dependencies in MECOM-rearranged (r) AML: AML-194 cell line (AID 2202237; further: nearly all actives have a fitted effect of over 40% in size)
How it was run: as §1

[7] = BET inhibitor-based combinations targeting novel dependencies in MECOM-rearranged (r) AML: HNT-34 cell line (AID 2202234); further: nearly all actives have a fitted effect of over 35% in size
How it was run: as §2
Potency means the concentration at half of the fitted maximal effect.

COc1ccc(S(=O)(=O)N(C(C)=O)c2ccccc2/C=C/c2cc[n+]([O-])cc2)cc1
active: Potency [1] 2.63 µM | Potency [2] 1.18 µM | Potency [3] 1.18 µM | Potency [4] 1.32 µM | Potency [5] 1.18 µM | Potency [6] 0.833 µM

Cc1nc2cccc(N)c2c(=O)n1C1CCC(=O)NC1=O (stereo not drawn)
inactive: viability [1] 109% | Potency [2] | Potency [3] | Potency [4] | Potency [5] | Potency [6]

C=C1C(=O)OC2/C=C(/C)CC/C=C(/C)CCC12 (stereo not drawn)
active: Potency [1] 20.9 µM | Potency [2] 18.6 µM | Potency [3] 14.8 µM | Potency [4] 26.3 µM | Potency [5] 26.3 µM

CN(C)CCNC(=O)NC[C@H]1CC[C@@H]2[C@H](O1)c1cc(C(F)(F)F)ccc1N[C@H]2c1ccccc1
active: Potency [1] 0.742 µM | Potency [2] 0.296 µM | Potency [3] 0.296 µM | Potency [4] 0.235 µM | Potency [5] 0.332 µM | Potency [6] 0.332 µM

C=C1C[C@@H]2CC[C@@]34C[C@H]5O[C@H]6[C@@H](O3)[C@H]3O[C@H](CC[C@@H]3O[C@H]6[C@H]5O4)CC(=O)C[C@@H]3[C@@H](OC)[C@@H](C[C@H](O)CN)O[C@H]3C[C@H]3O[C@@H](CC[C@@H]1O2)C[C@@H](C)C3=C
active: Potency [1] 0.152 µM | Potency [2] 0.0015 µM | Potency [3] 0.0017 µM | Potency [4] 0.0011 µM | Potency [5] 0.0015 µM | Potency [6] 0.0019 µM

CC(=O)Nc1ccc(O)cc1
inactive: viability [1] 94.1% | Potency [2] | Potency [3] | Potency [4] | Potency [5] | Potency [6]

Cc1ccc(C(=O)N(CCCN)[C@@H](c2nc3cc(Cl)ccc3c(=O)n2Cc2ccccc2)C(C)C)cc1
active: Potency [1] 0.105 µM | Potency [2] 0.0295 µM | Potency [3] 0.0417 µM | Potency [4] 0.0263 µM | Potency [5] 0.0417 µM | Potency [6] 0.0468 µM

O=c1[nH]c(=O)n([C@H]2C[C@H](O)[C@@H](CO)O2)cc1C(F)(F)F
active: Potency [1] 5.9 µM | Potency [2] 1.66 µM | Potency [3] 1.05 µM | Potency [4] 1.48 µM | Potency [5] 1.32 µM | Potency [6] 4.68 µM

Cc1ccc(C(=O)OCc2ccc([C@@H](CN)C(=O)Nc3ccc4cnccc4c3)cc2)c(C)c1
active: Potency [1] 14.4 µM | Potency [2] 8.11 µM | Potency [3] 3.23 µM | Potency [4] 14.4 µM | Potency [5] 9.1 µM | Potency [6] 8.11 µM

N#Cc1c(N(CC(=O)O)CC(=O)O)sc(C(=O)O)c1CC(=O)O
inactive: viability [1] 117% | Potency [2] | Potency [3] | Potency [4] | Potency [5] | Potency [6]

C=CC(=O)Nc1cc2c(Nc3ccc(F)c(Cl)c3)ncnc2cc1C#CC(C)(C)N1CCN(C)CC1
active: Potency [1] 5.9 µM | Potency [2] 2.63 µM | Potency [3] 0.742 µM | Potency [4] 4.17 µM | Potency [5] 4.68 µM | Potency [6] 4.68 µM

CCCCC(=O)OCC(=O)[C@]1(O)Cc2c(O)c3c(c(O)c2[C@@H](O[C@H]2C[C@H](NC(=O)C(F)(F)F)[C@H](O)[C@H](C)O2)C1)C(=O)c1c(OC)cccc1C3=O
active: Potency [1] 4.17 µM | Potency [2] 0.59 µM | Potency [3] 0.235 µM | Potency [4] 0.833 µM | Potency [5] 1.66 µM | Potency [6] 2.63 µM

C[C@@]12O[C@@H](C[C@]1(O)CO)n1c3ccccc3c3c4c(c5c6ccccc6n2c5c31)CNC4=O
active: Potency [1] 0.417 µM | Potency [2] 0.417 µM | Potency [3] 0.0118 µM | Potency [4] 0.118 µM | Potency [5] 0.0525 µM

c1ccc2[nH]c(-c3cscn3)nc2c1
inactive: viability [1] 111% | Potency [2] | Potency [3] | Potency [4]
active: Potency [5] 18.6 µM | Potency [6] 18.6 µM

CCNCCS(=O)(=O)NC[C@@]1(c2ccccc2)SC(NC(=O)C(C)(C)C)=NN1C(=O)C(C)(C)C
active: Potency [1] 0.118 µM | Potency [2] 0.0042 µM | Potency [3] 0.0042 µM | Potency [4] 0.0047 µM | Potency [5] 0.0209 µM

COc1cc(NS(C)(=O)=O)ccc1Nc1c2ccccc2nc2ccccc12
active: Potency [1] 2.09 µM | Potency [2] 0.372 µM | Potency [3] 0.0661 µM | Potency [4] 0.417 µM | Potency [5] 0.742 µM | Potency [6] 0.742 µM

COc1cc(C(=O)O)ccc1NC(=O)[C@@H]1N[C@@H](CC(C)(C)C)[C@](C#N)(c2ccc(Cl)cc2F)[C@H]1c1cccc(Cl)c1F
active: Potency [2] 2.09 µM | Potency [3] 0.132 µM | Potency [4] 0.468 µM | Potency [5] 0.742 µM | Potency [6] 0.833 µM
inactive: viability [1] 112%

CC(C)(O)c1coc(S(=O)(=O)NC(=O)Nc2c3c(cc4c2CCC4)CCC3)c1
inactive: viability [1] 126% | Potency [2] | Potency [3] | Potency [4] | Potency [5] | Potency [6]

COc1cc2c(Oc3ccc4[nH]c(C)cc4c3F)ccnc2cc1OCC1(N)CC1
active: Potency [1] 16.6 µM | Potency [2] 7.42 µM | Potency [3] 8.33 µM | Potency [4] 9.34 µM | Potency [5] 7.42 µM

C#Cc1cccc(Nc2ncnc3cc4c(cc23)OCCOCCOCCO4)c1
inactive: viability [1] 93.5% | Potency [2]
active: Potency [7] 18.6 µM

CC[C@]12C=CCN3CC[C@@]4(c5cc([C@@]6(C(=O)OC)CC7C[C@@H](C(C)(F)F)CN(Cc8c6[nH]c6ccccc86)C7)c(OC)cc5N(C)[C@H]4[C@@](O)(C(=O)OC)[C@@H]1OC(C)=O)[C@@H]32 (stereo partly drawn)
active: Potency [1] 1.66 µM | Potency [2] 0.296 µM | Potency [3] 0.417 µM | Potency [4] 0.468 µM | Potency [6] 0.332 µM

C[C@]1(C(=O)N(CCCC(=O)O)Cc2cccc(Cl)c2)CCN1C(=O)c1csc2ccccc12
inactive: viability [1] 108% | Potency [2] | Potency [3] | Potency [4] | Potency [5] | Potency [6]

O=C(O)CC(C(=O)O)n1c(O)c(C2=c3cc(Br)ccc3=NC2=O)sc1=S (stereo not drawn)
inactive: viability [1] 100% | Potency [2] | Potency [7] | Potency [4] | Potency [5] | Potency [6]

CC(C)[C@H]1C(=O)N[C@@H](CCCN=C(N)N)C(=O)NCC(=O)N[C@@H](CC(=O)O)C(=O)N[C@H](Cc2ccccc2)C(=O)N1C
inactive: viability [1] 124% | Potency [2] | Potency [7] | Potency [4] | Potency [5] | Potency [6]

NC(=S)N/N=C/c1ncccc1N
active: Potency [1] 16.6 µM | Potency [2] 5.25 µM | Potency [7] 16.6 µM | Potency [4] 5.9 µM | Potency [5] 23.5 µM | Potency [6] 20.9 µM

C[C@H](NC(=O)c1c(N)nn2cccnc12)c1cc2cccc(C#Cc3cnn(C)c3)c2c(=O)n1-c1ccccc1
inactive: viability [1] 101%
active: Potency [2] 0.0512 µM | Potency [3] 8.11 µM | Potency [5] 1.82 µM | Potency [6] 7.23 µM

Cc1ccc(NC(=O)NCc2ccc3c(c2)CN(C2CCC(=O)NC2=O)C3=O)cc1Cl (stereo not drawn)
active: Potency [1] 0.0295 µM | Potency [2] 0.003 µM | Potency [3] 0.0026 µM | Potency [5] 0.0023 µM | Potency [6] 0.0019 µM

O=C1Cc2cc(C(=O)NC3C[C@H]4CC[C@@H](C3)N4S(=O)(=O)CC3CCN(CCCC(F)(F)F)CC3)c(Cl)cc2N1 (stereo partly drawn)
inactive: viability [1] 107% | Potency [2] | Potency [7] | Potency [4] | Potency [5] | Potency [6]

Cn1cc(/C=C/C(=O)c2cccc(F)c2)cc1/C=C/C(=O)NO
active: Potency [1] 1.48 µM | Potency [2] 3.32 µM | Potency [3] 4.68 µM | Potency [4] 4.17 µM | Potency [6] 11.8 µM

CO[C@@]12[C@H](COC(N)=O)C3=C(C(=O)C(C)=C(N)C3=O)N1C[C@@H]1N[C@@H]12
inactive: viability [1] 95% | Potency [2] | Potency [7] | Potency [4] | Potency [5] | Potency [6]

N=C(N)c1ccc(OCCCCCOc2ccc(C(=N)N)cc2)cc1
active: Potency [1] 20.9 µM | Potency [2] 8.33 µM | Potency [7] 26.3 µM | Potency [4] 23.5 µM | Potency [5] 18.6 µM | Potency [6] 20.9 µM

CC(=O)NCCCS(=O)(=O)O
inactive: viability [1] 115% | Potency [2] | Potency [7] | Potency [4] | Potency [5]

CC(C)n1ncnc1-c1cn2c(n1)-c1ccc(O[C@@H](C)C(N)=O)cc1OCC2
active: Potency [2] 2.35 µM | Potency [7] 18.6 µM | Potency [4] 5.25 µM
inactive: viability [1] 99%

COc1ccc(CNC(=O)c2cc(-c3cncc(Cl)c3)cnc2-c2ccccn2)nc1OC
inactive: viability [1] 109% | Potency [2] | Potency [7] | Potency [4] | Potency [5] | Potency [6]

CCCC[C@@H](C=O)NC(=O)[C@H](CC(C)C)NC(=O)OCc1ccccc1
inactive: Potency [4] | Potency [6]
active: Potency [1] 18.6 µM | Potency [2] 13.2 µM | Potency [3] 18.6 µM

CC(C)(C)OC(=O)Nc1ccc(-c2cc(C(=O)NCCCCCCC(=O)NO)no2)cc1
active: Potency [1] 2.95 µM | Potency [2] 2.63 µM | Potency [7] 2.35 µM | Potency [4] 3.72 µM | Potency [5] 2.63 µM | Potency [6] 3.32 µM

Cc1c(C(=O)Nc2ccc(Oc3ccnc4[nH]cc(-c5ccccc5)c34)c(F)c2)c(=O)n(-c2ccc(F)cc2)n1C
inactive: viability [1] 96.3%
active: Potency [2] 20.9 µM | Potency [3] 0.0742 µM | Potency [5] 0.59 µM | Potency [6] 1.66 µM

CNCCn1c(=O)c2cc(OC)c(OC)cc2c2cnc3cc4c(cc3c21)OCO4
active: Potency [1] 0.0241 µM | Potency [2] 0.0215 µM | Potency [7] 0.0121 µM | Potency [4] 0.0191 µM | Potency [5] 0.0241 µM | Potency [6] 0.0241 µM

COc1cc2nccc(Oc3ccc(NC(=O)c4cn(C(C)C)c(=O)n(-c5ccc(F)cc5)c4=O)cc3F)c2cc1OC
active: Potency [3] 0.468 µM
inactive: viability [1] 113% | Potency [2] | Potency [4] | Potency [6]

Nc1ccc(F)cc1NC(=O)c1ccc(CNC(=O)/C=C/c2cccnc2)cc1
active: Potency [1] 13.2 µM | Potency [2] 4.17 µM | Potency [7] 4.17 µM | Potency [4] 5.25 µM | Potency [5] 16.6 µM | Potency [6] 14.8 µM

CCC[C@H](Nc1nc(-c2ccc(NC(=O)NCC)c(OC)c2)ncc1C)c1cccnc1
active: Potency [1] 0.118 µM | Potency [2] 0.105 µM | Potency [3] 0.0525 µM | Potency [4] 0.132 µM | Potency [6] 0.105 µM
